This is a sample that favours compounds with a hit; in the whole collection about 1.6% have one here.
UbGFP stabilizer – ubiquitin-GFP accumulation via proteasome inhibition; 67,000 tested, under 10 active; Ubiquitin-GFP reporter cells, proteasome inhibition, GFP fluorescence; response scale: untreated = 0%, 10 µM MG-132 = 100%; Potency, µM (highest dose often 45.9 µM), inactives show at the highest dose activation (GFP accumulation), hits mostly activators; AID 526; active means well fitted activation curve with a large enough effect, not every such curve was filed as active; inconclusive means small, poorly fitted or top-dose-only effect, or another doubt; inactive means no such curve, though single readings can be large or run the other way; further: potency means the concentration at half of the fitted maximal effect
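GFP accumulation read-out: laser plate cytometry counting ubiquitin(G76V)-GFP-expressing U2OS cells after 4 hr compound exposure at 37 °C. Titrations spanned 46 uM to 2.9 nM; 0% = basal, 100% = 10 uM MG-132; concentration-response curves fitted.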
Peg3 imprint – inducers of genomic imprint erasure in mouse ES cells; mouse ES Peg3-LacZ reporter, beta-gal luminescence, 40 h; Potency, µM (highest dose often 60.7 µM), inactives show at the top dose activity change, positive = activation, actives largely listed as activators; 110,000 tested, 0.02% active; AID 1948; further: potency means the concentration at half of the fitted maximal effect
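Each well holds 300 Peg3LacZ-Neo (maternal) female ES cells incubated 40 h at 37C, 5% CO2. LacZ is measured by BetaGlo luminescence, with AC50 and maximum efficacy derived from dose-response curves.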
p53ts 39C kill – p53ts cell cytotoxicity, nonpermissive temperature. H1299-p53A138V viability at 39C, ATP luminescence, 24 h. Potency, µM (doses to about 46.1 µM), for the others: at the highest dose activity change, negative = cell killing, hits mostly cytotoxic. 130,000 tested, 1.5% active. AID 902; further: potency means the concentration at half of the fitted maximal effect; on the % scale 0 is the no-effect control and ±100 the full control effect; nearly all actives have a fitted effect of over 55% in size
p53ts 32C tox – cytotoxicity in p53ts cells at permissive temperature. Potency, µM (series often up to 46.1 µM), for the others: top-dose activity change, negative = cytotoxicity, most hits filed as cytotoxic. 130,000 tested, 0.93% active. H1299-p53A138V at 32C, ATP luminescence viability, 24 h;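 further: potency means the concentration at half of the fitted maximal effect; 0% = DMSO and -100% = full killing by reference compound; nearly all actives have a fitted effect of over 55% in size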
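Viability by ATPlite luminescence after 24 h compound treatment (up to 46 uM) at the permissive 32C. Cells are H1299 carrying p53 A138V. Scale runs from DMSO basal to 100 uM tamoxifen as full kill; AC50 from Hill fits.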
Epigenetic mod – epigenetic GFP locus derepression in mouse cells. mouse C127i GFP locus derepression, cytometry, 30 h. Potency, µM (top dose mostly 46.1 µM), for the others: top-dose GFP derepression (activation). 68,000 tested, 0.09% active. AID 597; further: % of control where 0% means no effect
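Derepression screen: silenced CMV-GFP reporter in murine C127i cells, 30 h compound incubation at 37 C, washed cells imaged by laser-scanning cytometer to enumerate GFP-expressing objects of 20 to 120 um.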
HBB splice mod – hemoglobin beta splicing modulation; HBB splicing reporter cell assay, activation; EGFP reporter with mutant IVS2-654 intron; response scale: normalised to 500 nM splice-correcting PNA; Potency, µM (titrated, usually from 46.1 µM), without a hit: top-dose activation, actives largely listed as activators; 65,000 tested, 0.06% active; further: potency means the concentration at half of the fitted maximal effect; 0% is about no effect
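HeLa cells stably expressing EGFP interrupted by mutant beta-globin intron 2 (IVS2-654), 500/well in 2% FCS. Treated with compound for 2 days at 37C. Splicing correction scored as total well GFP intensity (488 nm excitation, 500-520 nm emission); 500 nM antisense PNA served as control.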
Numbers without * were called inactive; ? = inconclusive; · = no result shown; [ ] = remark or other dose. Unless noted, the call rests on the fitted dose curve; in most records, active means well fitted curve in the direction sought with a large enough effect; inconclusive means small, poorly fitted or top-dose-only effect, or another doubt; inactive means no such curve, though single readings can be large; an effect the other way counts as inactive or inconclusive.

SMILES	UbGFP stabilizer	Peg3 imprint	p53ts 39C kill	p53ts 32C tox	Epigenetic mod	HBB splice mod
COc1ccc(-c2cc(C(=O)N3CC4(C)CC3CC(C)(C)C4)no2)cc1 (stereo not given)	-9%	-11%	-6%	-2%	-2%	-1%
Cc1ccc(Cn2c(C(=O)O)c(CNCc3ccc(OC(C)C)cc3)c3ccc(C)cc32)cc1	·	-14%[10.9 µM]	16µM*	-7%	·	·
Cc1cccc(OCCCCn2c(C3CC(=O)N(c4ccc(C)cc4C)C3)nc3ccccc32)c1 (stereo not given)	·	-10%[10.9 µM]	25µM*	?	·	·
Cc1nn(C(C)C(=O)NC2CCCCC2)c(=O)c2c1sc1ccccc12 (stereo not given)	·	-33%[10.9 µM]	10µM*	13µM*	·	·
CCCS(=O)(=O)Nc1cccc(-c2cn3ccc(C)cc3n2)c1	·	-4%[10.9 µM]	?	?	·	·
CCOc1ccc(N2C(=O)CC(Sc3nc(C)cc(C)n3)C2=O)cc1 (stereo not given)	14%[9.17 µM]	-7%	-7%	8%	-4%	-3%[0.0738 µM]
CCc1ccc(OCC(=O)NCCN(C)C)c(Br)c1	11%	-18%	-23%	-21%	0%	-1%
COc1ccc(OCC(=O)Nc2ccc(Cl)c(-c3nc4ncccc4o3)c2)cc1	·	16%[10.9 µM]	-16%	-10%	·	·
Cc1ccc(Cl)cc1N(C)C(=O)c1cc2ccc3cccnc3c2[nH]1	·	17%[10.9 µM]	25µM*	19%	·	·
Cc1ccnc(NC(=O)/C=C/c2cccs2)c1	·	·	7.1µM*	·	·	·
CCS(=O)(=O)c1ncc(Cl)c(C(=O)NCc2ccc(OC)cc2)n1	·	-27%[10.9 µM]	?	?	·	·
COc1ccc(-c2ccc(-c3nnn(CC(=O)N4CCOCC4)n3)cc2)cc1	-2%	-7%	?	2.5µM*	3%	0%[57.5 µM]
c1c2c(cc3sc(N4CCOCC4)nc13)OCCO2	-1%	-86%	5µM*	3.2µM*	4%	3%[57.5 µM]
COc1ccc(Nc2cc(C(=O)NCCCN(C)C3CCCCC3)c3ccccc3n2)cc1	·	-12%[10.9 µM]	13µM*	-5%	·	·
COc1cc2c(cc1NC(=O)COc1ccc(Br)cc1C)oc1ccccc12	·	6%[10.9 µM]	12%	0%	·	·
COc1ccccc1Nc1nn2c(=O)c3ccc(C(=O)NCCC4=CCCCC4)cc3nc2s1	·	-37%[10.9 µM]	3.2µM*	5µM*	·	·
Clc1cccc(-n2ncc3c(NC4CCCCCC4)ncnc32)c1	·	-19%[10.9 µM]	-24%	2%	·	·
Cc1ccc(OCc2nc(-c3ccccn3)no2)c(Br)c1	12%	-69%	?	10µM*	1%	-3%
COc1cc(/C=C(\C#N)c2nc3ccc(C)cc3[nH]2)ccc1OCc1ccc(C)cc1	·	-24%[10.9 µM]	4µM*	16µM*	·	·
Cc1cccc(OCC(=O)Nc2ccc3c(c2)OCCO3)c1	0%	-7%	?	10µM*	-3%	0%
COCc1nn2cc(-c3ccc(C)cc3)nc2s1	·	-24%[10.9 µM]	13µM*	10µM*	·	·
O=c1[nH]c(Nc2nc3ccccc3o2)nc2c1CCCC2	·	·	?	13µM*	·	·
COc1ccccc1C(=O)Nc1ccc2c(c1)OCO2	15%	-63%	?	?	-2%	-1%[9.22 µM]
COCCn1c(=O)[nH]c2cc(C(=O)Nc3ccc(OC)cc3)ccc2c1=O	·	-6%[10.9 µM]	7%	-11%	·	·
O=C(/C=C/c1ccc(O)cc1)c1cccs1	·	-92%	?	32µM*	·	·
O=C(N/N=C/c1ccc(O)cc1O)c1cc(-c2ccccc2)n[nH]1	·	·	10µM*	-16%	·	·
CCC(C)S(=O)(=O)c1oc(-c2cccs2)nc1S(=O)(=O)c1ccccc1 (stereo not given)	·	-38%[10.9 µM]	1µM*	6.3µM*	·	·

Source: PubChem BioAssay (National Center for Advancing Translational Sciences (NCATS))
